Screens deposited in PubChem BioAssay by National Center for Advancing Translational Sciences (NCATS).
HT1080NT lethal: kills 2HG-producing HT-1080-NT fibrosarcoma cells | HT-1080-NT fibrosarcoma viability, CellTiter-Glo ATP luminescence, 48 h | Potency, µM (highest dose often 46.1 µM), without a hit: top-dose activity, negative = less viability, hits mostly cytotoxic | 360,000 tested, 1.6% active | AID 686970;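 also: NT is the 2HG producing partner of a matched IDH1 knockdown line; potency is read from the fitted curve at half-maximal effect; 0% = DMSO-treated cells and -100% = media-only wells without cells; nearly all actives have a fitted effect of over 55% in size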
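Fibrosarcoma NT cells, 750 per well in 5% FBS RPMI, were exposed to compound for 48 hours. Viability: CellTiter-Glo luminescence.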
DT40 TDP1 no CPT: qHTS for Inhibitors of human tyrosyl-DNA phosphodiesterase 1 (TDP1): qHTS in cells in absence of CPT | Potency, µM (highest dose often 46.2 µM), without a hit: at the highest dose activity change, negative = growth inhibition, actives largely listed as inhibitors | 420,000 tested, 15% active | DT40 Tdp1-/- hTDP1 cells, no CPT, ATP luminescence, 48 h; also: potency is read from the fitted curve at half-maximal effect; nearly all actives have a fitted effect of over 55% in size
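No-CPT arm: Tdp1-/-;hTDP1 DT40 cells (400/well) plus compounds, incubated ≥48 hr at 37 °C. Readout CellTiter-Glo luminescence.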
DT40 TDP1 CPT: DT40-hTDP1 cell growth loss with CPT; chicken DT40 Tdp1-/-;hTDP1 cells + 20 nM CPT, ATP luminescence, 48 h; Potency, µM (titrated, usually from 46.2 µM), without a hit: at the highest dose activity change, negative = growth inhibition, actives largely listed as inhibitors; 420,000 tested, 12% active; also: potency is read from the fitted curve at half-maximal effect; nearly all actives have a fitted effect of over 55% in size
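Chicken DT40 Tdp1-/- cells stably complemented with human TDP1 were seeded at 400 cells/well in medium containing 20 nM camptothecin, exposed to pin-transferred compounds, and grown at 37 °C for at least 48 hr. Viability was read as ATP luminescence.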
IL1B secr inh: blocks inflammasome-driven IL-1 beta release; AID 743279; 360,000 tested, 4.7% active; THP-1 LPS/ATP IL-1B secretion, AlphaLISA, 16 h; hits give low values; activity change, % at 57.5 µM; in the data active = activity change below about -50%; inconclusive = mostly about -30% to -49%
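THP-1 cells pretreated 1 hr with compounds (up to 57.5 uM final), then stimulated with LPS (250 ng/mL final) plus ATP (1.25 mM final); secreted IL-1B measured by AlphaLISA after 16 hr, decreased signal indicating inhibition.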
ELG1 DNA repair: blocks ELG1-dependent DNA repair in HEK293T cells; 330,000 tested, 2.3% active; Potency, µM (top dose mostly 46.1 µM), without a hit: top-dose activity change, negative = inhibition, usual class: inhibitors; HEK293T ELG1-luciferase reporter, luminescence, 16 h; DNA damage induced by 5-fluorouridine; also: potency is read from the fitted curve at half-maximal effect; nearly all actives have a fitted effect of over 55% in size
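Step one: seed 2,000 cells per well. Step two: pin-transfer compound or DMSO alongside 5-fluorouridine. Step three: incubate 16 hr, 37 °C, 5% CO2. Step four: add ONE-Glo, wait 30 min, read luminescence.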
HT1080 IDH1KD tx: kills HT-1080 cells with IDH1 knockdown | 360,000 tested, 2% active | AID 686971 | HT-1080 IDH1 knockdown viability, ATP luminescence, 48 h | Potency, µM (series often up to 46.1 µM), without a hit: at the top dose activity, negative = toxicity, actives largely listed as cytotoxic;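 also: potency is read from the fitted curve at half-maximal effect; 0% = DMSO wells and -100% = cell-free medium wells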
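Luminescent ATP read-out (CellTiter-Glo, 10 min at room temperature) after 48 h compound exposure at 37 °C gave viability of IDH1-knockdown HT-1080 cells. Activity was normalised to DMSO and cell-free wells, then fitted as concentration-response curves.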
Numbers without * were called inactive; ? = inconclusive; / = no result given; ! = not confirmed by another sample; [ ] = another dose, or the depositor's remark. Rows were chosen to be rich in hits. Some 19% of all compounds tested hit in one or more screens of this group. Unless noted, calls follow the shape of the dose curve; as a rule, active = well fitted curve in the direction sought with a large enough effect; inconclusive = small, poorly fitted or top-dose-only effect, or another doubt; inactive = no such curve, though single readings can be large; an effect the other way counts as inactive or inconclusive. Unless noted, % is scaled to controls: 0 for no effect and ±100 for the full control effect.

SMILES	HT1080NT lethal	DT40 TDP1 no CPT	DT40 TDP1 CPT	IL1B secr inh	ELG1 DNA repair	HT1080 IDH1KD tx
COc1ccc(-c2noc(N3CCC(C(=O)N4CCN(c5cccc(OC)c5)CC4)CC3)n2)cc1	/	3.26µM*	6.51µM*	/	/	/
COc1ccccc1NC(C)C(=O)c1c(C)[nH]c2ccccc12 (stereo not drawn)	/	?	-29.5%	/	/	/
Cc1ccc2c(c1)c(=O)c1ccccc1n2CCCC(=O)Nc1cc(Cl)ccc1C	/	16.4µM*	?	/	/	/
Cc1cc(-n2c(=O)[nH]c(=O)n(C)c2=O)ccc1Oc1ccc(S(=O)(=O)C(F)(F)F)cc1	/	16.8µM*	?	/	/	/
CCOC(=O)c1c(NC(=O)/C=C/C(=O)O)sc(C)c1-c1ccc(Cl)cc1	?	13µM*	?	-71.3*	-8.3%	23.1µM*
OCC1(Cc2ccc(Cl)cc2)CCN(CCCc2ccccc2)CC1	?	23.1µM*	?	-77.3*	4.8%	?
CN(C)c1ccc(-c2ccnc3c2CC(C)(C(=O)Nc2ccc(Cl)c(C(F)(F)F)c2)O3)cc1 (stereo not drawn)	?	5.17µM*	?	-20.3	/	?
CN(c1ccccc1)S(=O)(=O)c1cccc(C(=O)NCCCN2CCCC2=O)c1	-0.3%	-16.6%	-22.2%	-2.8	5.3%	-2.0%
OC(c1ccc(F)c(F)c1)c1ncc(-c2ccc(F)cc2)[nH]1 (stereo not drawn)	3.2%	-14.1%	?	3.0	/	-13.1%
O=C(OCc1c(-c2ccccc2)ncc2ccccc12)N1CCOCC1	4.5%	?	?	?	?	6.3%
COc1cc2c3nnc(-c4ccc(F)cc4)c-3cn(Cc3ccccc3)c2cc1OC	-4.2%	5.17µM*	3.26µM*	-95.0*	-4.0%	?
COCCN(C(=O)Cc1ccc(OC)c(OC)c1)c1nc(-c2cc(OC)ccc2OC)cs1	10.9%	?	18.4µM*	39.0	?	8.7%
COc1ccc(-n2nc(C(=O)N3CCC(N4CCCCC4)CC3)c3c4ccccc4n(C)c3c2=O)cc1	-18.9%	?	?	-18.7	?	?
COc1ccc(N(CC(=O)NCc2ccccc2OC)S(=O)(=O)c2ccccc2[N+](=O)[O-])c(OC)c1	12.2%	?	?	-23.6	-1.0%	7.2%
C[N+](C)(CC#Cc1ccccc1)CC(=O)c1ccccc1	-3.1%	16.4µM*	18.4µM*	-28.1	-7.5%	-0.3%
CCN(CC)CCN(C(=O)c1ccc2c(c1)OCCO2)c1nc2cc(C)cc(C)c2s1	-5.1%	?	14.6µM*	-57.2*	-14.0%	-16.6%
CC(C)(C)c1ccc(OCC(=O)Nc2cccc(S(=O)(=O)NC3=NCCCCC3)c2)cc1	-5.9%	-60.2%	?	26.3	0.8%	-15.1%
O=C(N/N=C1/CC2CCC1C2)c1cc2ccccc2cc1O (stereo not drawn)	?	20.6µM*	23.1µM*	88.9	-12.2%	?
CNC(=O)C1CCN(S(=O)(=O)c2c(C)noc2/C=C/c2ccccc2F)CC1	1.3%	-13.6%	-19.8%	-17.5	?	-0.1%
CCOC(=O)COc1c(C(=O)OC)sc2ncccc12	13.8%	4.1%	3.7%	-6.5	-6.0%	10.0%
CC1(C(=O)Nc2cccc(Oc3ccccc3)c2)Cc2c(-c3ccc4c(c3)OCO4)ccnc2O1 (stereo not drawn)	?	13µM*	?	80.1	/	?
O=C(c1cnccn1)N1CCC2(CCCN(c3ccccn3)C2)CC1	/	-4.7%	-5.8%	/	/	/
